Records with an inconclusive call do not appear. Where a call stands in place of a potency, no number is given. A number with no mark means an inactive call. Active and inactive are the calls of the source. Unless noted, calls follow the shape of the full dose curve.
How the values were obtained:
[1] = qHTS assay to identify small molecule agonists of the vitamin D receptor (VDR) signaling pathway - cell viability counter screen (AID 743224; active = well fitted curve in the direction sought with a large enough effect in the repeat runs; an effect the other way counts as inactive or inconclusive; also: series mostly up to about 63 µM; nearly all actives have a fitted effect of over 50% in size)
Outline: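 Compounds were pin-transferred onto VDR-bla cells plated 4 h earlier; following 16 h incubation at 37C, cell viability was quantified by CellTiter-Glo luminescence after 30 min at room temperature.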

[2] = qHTS assay to identify small molecule antagonists of the vitamin D receptor (VDR) signaling pathway - cell viability counter screen (AID 743225; active = well fitted curve in the direction sought with a large enough effect in the repeat runs; an effect the other way counts as inactive or inconclusive; also: nearly all actives have a fitted effect of over 50% in size)
Outline: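 VDR-bla HEK 293T cells, 4 h pre-incubation at 37C, then compound plus 1-alpha,25-dihydroxyvitamin D3 (3 nM final) for 16 h. After the beta-lactamase FRET read, CellTiter-Glo was added to the same wells; luminescence after 30 min at room temperature.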

[3] = qHTS assay to identify small molecule agonists of the NFkB signaling pathway (AID 1159509; active = well fitted curve in the direction sought with a large enough effect in the signal ratio in the repeat runs, not every such curve was filed as active; the % refers to the signal ratio; also: series mostly up to about 61 µM)
Outline: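 Agonist activity was read as beta-lactamase-driven FRET change (460 and 530 nm emission, 405 nm excitation) following 1.5 hr substrate loading at room temperature. Beforehand, ME-180 NFkB-bla reporter cells were treated with compounds for 5 hr at 37 C.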

[4] = qHTS assay to identify small molecule agonists of the NFkB signaling pathway - cell viability counter screen (AID 1159515); also: series mostly up to about 61 µM; nearly all actives have a fitted effect of over 55% in size
Outline: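 Parallel cytotoxicity counter screen in ME-180 cells carrying an NFkB-response-element beta-lactamase reporter, 2,000 cells/well. Compound exposure lasted 5 hr at 37 C, 5% CO2. Cell viability was quantified by CellTiter-Glo luminescence.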

[5] = qHTS assay to identify small molecule agonists of the endoplasmic reticulum stress response signaling pathway (AID 1159516; active = well fitted activation curve with a large enough effect in the signal ratio in the repeat runs, not every such curve was filed as active; the % refers to the signal ratio)
Outline: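 Using a HeLa line with an ESRE-driven beta-lactamase gene, agonist activity was measured by FRET substrate fluorescence (460 and 530 nm emission) after cells were treated with compounds for 5 hr at 37 C and 5% CO2.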

[6] = qHTS assay to identify small molecule agonists of the endoplasmic reticulum stress response signaling pathway - cell viability counter screen (AID 1159517);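 also: HeLa cells carrying an ER stress response element beta-lactamase reporter; series mostly up to about 61 µM; nearly all actives have a fitted effect of over 50% in size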
Outline: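 In parallel with the ESRE reporter read, cytotoxicity was scored by CellTiter-Glo luminescence (30 min, room temperature) on HeLa ESRE-bla cells dosed for 5 hr.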

[7] = qHTS assay to identify small molecule antagonists of the retinoid-related orphan receptor gamma (ROR-gamma) signaling pathway - cell viability counter screen (AID 1159520; active = well fitted curve in the direction sought with a large enough effect in the repeat runs; an effect the other way counts as inactive or inconclusive; also: nearly all actives have a fitted effect of over 50% in size)
Outline: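 Tet-on ROR gamma CHO cells were given compounds for 2 hr, then doxycycline hyclate at 1 uM final, and incubated 16 hr at 37 C. Viability was measured as ATP content by CellTiter-Glo luminescence.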

[8] = molecular target: Nuclear receptor ROR-gamma (Homo sapiens) (UniProt P51449); experiment: qHTS assay to identify small molecule antagonists of the retinoid-related orphan receptor gamma (ROR-gamma) signaling pathway (AID 1159521; active = well fitted curve in the direction sought with a large enough effect in the repeat runs; an effect the other way counts as inactive or inconclusive; also: nearly all actives have a fitted effect of over 50% in size; also: potency is read from the fitted curve at half-maximal effect;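 as to activity change, negative = inhibition: CHO cells with doxycycline inducible ROR-gamma driving an RORE luciferase reporter; top concentration of the series differs between compounds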)
Outline: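 Tet-on RORγ CHO cells carrying a ROR response element–luciferase reporter were pretreated with compounds for 2 h, then induced with 1 uM (final) doxycycline hyclate for 16 h at 37 C. Antagonism was read as decreased ONE-Glo luminescence.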

[9] = qHTS assay to identify small molecule agonists of the AP-1 signaling pathway - cell viability counter screen (AID 1159525); also: nearly all actives have a fitted effect of over 55% in size
Outline: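 Same-well cytotoxicity counter screen of the Tox21 10K library in ME-180 cells. The readout is ATP-dependent luminescence after 5 h compound treatment. Data are normalised to DMSO and tetra n-octyl ammonium bromide controls.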

[10] = qHTS assay to identify small molecule agonists of the AP-1 signaling pathway (AID 1159526)

SMILES | outcome [1] | outcome [2] | outcome [3] | outcome [4] | outcome [5] | outcome [6] | Potency [7] | Potency [8] | outcome [9] | Potency [10] | activity change, negative = cytotoxicity [1] | viability change, negative = cytotoxic [2] | activation [3] | activity, negative = cytotoxic [4] | activation [5] | activity change, negative = cytotoxicity [6] | activity, negative = cytotoxicity [7] | activity change, negative = inhibition [8] | viability change, negative = cytotoxic [9] | activation [10]
CCOc1cc(OCC)c(C(C)=O)cc1OCC | inactive | inactive | inactive | inactive | inactive | inactive | inactive | inactive | inactive | inactive |  |  |  |  |  |  |  |  |  | 
Cc1cc(SC2=C(O)C[C@@](CCc3ccc(N)cc3)(C(C)C)OC2=O)c(C(C)(C)C)cc1CO | inactive | inactive | inactive | inactive | inactive | inactive | inactive | inactive | inactive | inactive |  |  |  |  |  |  |  |  |  | 
C[Si](C)(C)O[Si](C)(C)O[Si](C)(C)C | inactive | inactive | inactive | inactive | inactive | inactive | inactive | inactive | inactive | inactive |  |  |  |  |  |  |  |  |  | 
CC1=C(C)C(=O)C(CCCCC#CCCCC#CCO)=C(C)C1=O | inactive | inactive | inactive | inactive | inactive | inactive | inactive | 29.8 µM (active) | inactive | inactive |  |  |  |  |  |  |  |  |  | 
O=P(c1ccccc1)(c1ccccc1)c1ccccc1 | inactive | inactive | inactive | inactive | inactive | inactive | inactive | inactive | inactive | inactive |  |  |  |  |  |  |  |  |  | 
Cc1ccc2c(Cl)cc(Cl)c(O)c2n1 | inactive | inactive | inactive | inactive | inactive | inactive | inactive | inactive | inactive | inactive |  |  |  |  |  |  |  |  |  | 
CO[C@@H]1[C@@H](O[C@@H]2O[C@H](C)[C@@H](O[C@H]3C[C@@](C)(O)[C@@H](O)[C@H](C)O3)[C@H](N(C)C)[C@H]2O)[C@@H](CC=O)C[C@@H](C)[C@@H](O[C@@H]2CC[C@H](N(C)C)[C@@H](C)O2)/C=C/C=C/C[C@@H](C)OC(=O)C[C@H]1OC(C)=O | inactive | inactive | inactive | inactive | inactive | inactive | inactive | inactive | inactive | inactive |  |  |  |  |  |  |  |  |  | 
CCCCCCCCCCCCCCCCCCCl |  |  |  |  |  |  |  |  |  |  | 6.04% [at 5.95 µM] | -10.5% [at 6.95 µM] | -0.691% [at 6.95 µM] | -1.14% [at 6.95 µM] | -3.96% [at 6.95 µM] | 2.96% [at 6.95 µM] | -1.61% [at 8.39 µM] | 0.775% [at 8.39 µM] | 1.66% [at 6.97 µM] | -4.53% [at 6.97 µM]
CC(C)CCCCCOC(=O)CS | inactive | inactive | inactive | inactive | inactive | inactive | inactive | inactive | inactive | inactive |  |  |  |  |  |  |  |  |  | 
O=C(O)c1cc(C(=O)O)cc([N+](=O)[O-])c1 | inactive | inactive | inactive | inactive | inactive | inactive | inactive | inactive | inactive | inactive |  |  |  |  |  |  |  |  |  | 
C1CCN(CN2CCCCC2)CC1 | inactive | inactive | inactive | inactive | inactive | inactive | inactive | inactive | inactive | inactive |  |  |  |  |  |  |  |  |  | 
O=C(OCCOCCOCCOC(=O)c1ccccc1)c1ccccc1 | inactive | inactive | inactive | inactive | inactive | inactive | inactive | inactive | inactive | inactive |  |  |  |  |  |  |  |  |  | 
CC(=O)c1ccc(Cl)c(Cl)c1Cl | inactive | inactive | inactive | inactive | inactive | inactive | inactive | inactive | inactive | inactive |  |  |  |  |  |  |  |  |  | 
Nc1ncnc2c1ncn2[C@@H]1O[C@H](CO)[C@@H](O)[C@H]1O | inactive | inactive | inactive | inactive | inactive | inactive | inactive | inactive | inactive | inactive |  |  |  |  |  |  |  |  |  | 
COc1ccc(/C(C)=C/C(=O)O)c(OC)c1 | inactive | inactive | inactive | inactive | inactive | inactive | inactive | inactive | inactive | inactive |  |  |  |  |  |  |  |  |  | 
Cc1c(Nc2ncccc2C(=O)O)cccc1C(F)(F)F | inactive | inactive | inactive | inactive | inactive | inactive | inactive | inactive | inactive | inactive |  |  |  |  |  |  |  |  |  | 
Cc1cc(N)n(-c2ccccc2)n1 | inactive | inactive | inactive | inactive | inactive | inactive | inactive | inactive | inactive | inactive |  |  |  |  |  |  |  |  |  | 
CCOC(=O)CC(O)(CC(=O)OCC)C(=O)OCC | inactive | inactive | inactive | inactive | inactive | inactive | inactive | inactive | inactive | inactive |  |  |  |  |  |  |  |  |  | 
CC(C)Cc1nccs1 | inactive | inactive | inactive | inactive | inactive | inactive | inactive | inactive | inactive | inactive |  |  |  |  |  |  |  |  |  | 
C=CC(C)(O)CC/C=C(/C)CCC=C(C)C (stereo not given) | inactive | inactive | inactive | inactive | inactive | inactive | inactive | inactive | inactive | inactive |  |  |  |  |  |  |  |  |  | 
CC(=O)Oc1cccc2c1C(=O)c1c(OC(C)=O)cc(C(=O)O)cc1C2=O | inactive | inactive | inactive | inactive | inactive | inactive | inactive | inactive | inactive | inactive |  |  |  |  |  |  |  |  |  | 

— PubChem BioAssay (Tox21)
